Assay outcomes (PubChem)
PMP22 txn prim: modulates PMP22 transcription in S16 Schwann cells; S16 Pmp22-F2sN Schwann cells, FLuc/NLuc coincidence luminescence, 24 h; AID 1508649; 43,000 tested, 2% active; Potency, µM (series often up to 57.5 µM), hits mostly inhibitors; active means clear falling dose curves in both reporters; inconclusive means both reporters move, but less clearly or upward; inactive means either reporter flat; the % is the NLuc reporter signal
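Transcriptional readout in edited S16(c9) cells: two luciferases reported from the Pmp22 locus, measured in turn after 24 h compound incubation.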
p53null 32C kill: kills p53 null cells at the permissive temperature; H1299-neo p53 null cells, ATP luminescence, 24 h, 32C; Potency, µM (titrated, usually from 46.1 µM), usual class: cytotoxic; 55,000 tested, 0.62% active; AID 903; further: nearly all actives have a fitted effect of over 55% in size
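H1299-neo (p53-null) cells, 600/well, were pre-incubated overnight at 37C, then exposed to compounds at up to 46 uM for 24 hr at 32C. Viability was measured as ATP content by luminescence, and AC50 values came from Hill fits.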
S16 F2sN tox: cytotoxicity in S16 Pmp22-F2sN Schwann cells; S16 Pmp22-F2sN Schwann cells viability, CellTiter-Glo, 24 h; Potency, µM (highest dose often 57.5 µM), most hits filed as cytotoxic; 43,000 tested, 0.48% active; AID 1508642; further: nearly all actives have a fitted effect of over 65% in size
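Viability was measured by CellTiter-Glo luminescence (15 min, room temperature). This followed 24 h at 37 °C of compound exposure (23 nL pin transfer) in S16 Pmp22-F2sN Schwann cells, 500-1,000 per well.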
pS6 MEF inh: inhibitors of mTORC1 signaling in Tsc2-/- p53-/- MEF cells. Potency, µM (titrated, usually from 38.3 µM), actives largely listed as inhibitors. 44,000 tested, 0.78% active. Tsc2-/- p53-/- MEF, phospho-rpS6 immunofluorescence/PI, 24 h; further: nearly all actives have a fitted effect of over 50% in size
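Readout is phospho-S6 Alexa 488 signal normalized to PI per well, reported as % active cells with thresholds set from rapamycin (7.5 nM) and DMSO controls. Cells: Tsc2-/-, p53-/- MEFs, 24 hrs compound at 37 C; PI cell number serves as viability.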
GALC G270D up: enhancers of human galactocerebrosidase G270D mutant activity in cells | P54803 | 145M-Twi-hGALC-G270D cells (Twitcher mouse brain line with human GALC G270D), HMU-beta-Gal fluorescence, 48 h | Potency, µM (highest dose often 57.5 µM), most hits filed as activators | 45,000 tested, 0.1% active | AID 1159614; further: nearly all actives have a fitted effect of over 65% in size
Target sequence (P54803 whole entry G286D): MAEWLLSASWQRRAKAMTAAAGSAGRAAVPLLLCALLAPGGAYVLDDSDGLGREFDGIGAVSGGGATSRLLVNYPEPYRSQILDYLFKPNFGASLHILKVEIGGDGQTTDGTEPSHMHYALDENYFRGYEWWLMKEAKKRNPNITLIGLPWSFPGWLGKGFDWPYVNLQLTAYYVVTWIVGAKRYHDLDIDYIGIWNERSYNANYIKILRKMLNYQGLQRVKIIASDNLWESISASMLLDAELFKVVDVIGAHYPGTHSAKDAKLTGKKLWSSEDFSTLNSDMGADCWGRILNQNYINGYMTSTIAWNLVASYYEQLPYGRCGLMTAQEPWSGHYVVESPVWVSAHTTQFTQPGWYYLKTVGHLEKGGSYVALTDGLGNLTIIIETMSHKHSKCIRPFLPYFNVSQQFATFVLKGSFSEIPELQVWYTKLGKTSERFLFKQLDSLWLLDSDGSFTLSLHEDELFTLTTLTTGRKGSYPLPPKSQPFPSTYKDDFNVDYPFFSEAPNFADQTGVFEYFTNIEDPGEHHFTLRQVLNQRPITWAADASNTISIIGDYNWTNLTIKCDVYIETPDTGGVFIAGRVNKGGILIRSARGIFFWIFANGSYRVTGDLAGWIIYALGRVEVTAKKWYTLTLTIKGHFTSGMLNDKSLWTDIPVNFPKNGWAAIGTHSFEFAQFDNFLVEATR
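Fluorogenic HMU-b-Gal hydrolysis (0.1 mM final, pH 5.2 citrate-phosphate with 1 mg/mL sodium taurocholate; carbonate stop buffer) measures mutant GALC activity after compound treatment of live 145M-Twi Twitcher brain cells stably carrying human GALC-G270D, with wild-type GALC line alongside; activation sought.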
p53null 39C tox: p53 null cell cytotoxicity, nonpermissive temperature; H1299 p53-null (neo) cells, 39C, ATPlite viability, 24 h; Potency, µM (top dose mostly 46.1 µM), most hits filed as cytotoxic; 55,000 tested, 0.97% active; AID 904; further: nearly all actives have a fitted effect of over 50% in size
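Concentration-response (up to 46 uM) was run for 24 h at the nonpermissive 39C on H1299-p53A138V or H1299-neo cells. ATP content was measured with ATPlite luminescence. AC50 values were Hill-modeled after normalizing between DMSO and 100 uM tamoxifen killing.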
A number is an active result; 0 = inactive; ? = inconclusive; - = no result shown; [ ] = another dose, or the depositor's remark. Hits are enriched below; roughly 3% of the tested compounds scored in any of these assays. Unless noted, the call rests on the fitted dose curve; in most records, active means well fitted curve in the direction sought with a large enough effect; inconclusive means small, poorly fitted or top-dose-only effect, or another doubt; inactive means no such curve, though single readings can be large; an effect the other way counts as inactive or inconclusive.

SMILES | PMP22 txn prim | p53null 32C kill | S16 F2sN tox | pS6 MEF inh | GALC G270D up | p53null 39C tox
CCc1ccc(S(=O)(=O)Nc2cccc(-c3ccc(N4CCC(C)CC4)nn3)c2)s1 | - | 10µM | - | 0 | - | 13µM
Cn1c(SCC(=O)N2CCOCC2)ncc(C(=O)Nc2ccccc2)c1=O | 0 | 0 | 0 | 0 | 0 | 0
Cc1ccc(CSc2nc3ccncc3n2Cc2nc(-c3ccccc3C)oc2C)cc1 | ? | 7.9µM | ? | 0 | 0 | 6.3µM
COc1ccc(S(=O)(=O)Nc2cccc(-c3ccc(N4CCC(C)CC4)nn3)c2)c(OC)c1 | - | 13µM | - | 0 | - | 13µM
O=C(CSc1c2c(nc3ccccc13)CCC2)Nc1ccc(F)cc1F | ? | 0 | 0 | 0 | 0 | 0
CCc1ccccc1Nc1nn2c(=O)c3ccc(C(=O)NCc4ccc(C)cc4)cc3nc2s1 | ? | 0 | 0 | 0 | 0 | 0
CC(=O)c1ccc(NC(=O)Cn2c(=O)c3cccn3c3ccccc32)cc1 | 0 | 0 | 0 | 0 | 0 | 0
Cc1ccc(CNC(=O)CN2C(=O)CSc3ccc(S(=O)(=O)N4CCCC4)cc32)cc1 | 0 | 0 | 0 | 0 | 0 | 13µM
Cc1ccc(-n2c(=O)c3ccc(C(=O)NCc4ccccc4Cl)cc3n(CC(N)=O)c2=O)cc1 | ? | ? | 0 | 0 | 0 | ?
Cc1cc(=O)n2nc(N3CCC(C(=O)Nc4ccc(Br)c(C)c4)CC3)sc2n1 | 15µM | 0 | 0 | 0 | 0 | 0
CC(C)c1ccc(-c2noc(SCC(=O)N(C)c3ccc(F)cc3)n2)cc1 | 0 | 0 | 0 | 0 | 0 | 0
CN(Cc1ccccc1)C(=O)c1cccc(NC(=O)c2nsc3ccccc23)c1 | ? | ? | 0 | 0 | 0 | 14µM
CC(=O)c1ccc(S(=O)(=O)Nc2ccc(-c3ccc(N4CCCCC4)nn3)cc2)cc1 | - | ? | - | 0 | - | 16µM
O=C(CNC(=O)Cc1ccccc1)N=Nc1c(O)n(Cc2ccc3c(c2)OCO3)c2ccccc12 | - | - | - | - | - | 0[1.84 µM]
CCN(c1ccccc1)S(=O)(=O)c1nnc(NC(=O)c2cccs2)s1 | 0 | 1.3µM | 0 | 0 | 0 | 1µM
O=C(Cn1cc(S(=O)(=O)N2CCCC2)c(S(=O)(=O)N2CCCC2)c1)Nc1ccc(F)cc1 | 0 | 0 | 0 | 0 | 0 | 0
Cc1ccc(C(Nc2ccccn2)c2ccc3cccnc3c2O)cc1 (stereo not drawn) | ? | ? | 32µM | 0 | 0 | 4µM
CC(C)c1ccc(-c2noc(SCC(=O)N3CCCCC3)n2)cc1 | ? | 13µM | 0 | 0 | 0 | ?
COCCNC(=O)C(OC(=O)CC1Sc2ccccc2NC1=O)c1ccccc1 (stereo not drawn) | - | 0 | - | - | - | 0
CCN1C(=O)c2ccccc2S(=O)c2ccc(C(=O)N3CCN(c4ccccc4)CC3)cc21 (stereo not drawn) | ? | 0 | ? | 0 | 0 | 0
CCOCc1cc(CN2CCN(c3ccccc3OC)CC2)c(O)c2ncccc12 | ? | 0 | 3.2µM | ? | 0 | 1.3µM
Cn1c(C(=O)NCCc2ccccc2)cc2sc(Cl)cc21 | 0 | 11µM | 0 | 0 | 0 | 7.9µM
CCCCOc1ccc(C(=O)Nc2cc(-c3ccc(C)cc3)no2)cc1 | 0 | 0 | 0 | 0 | 0 | 0
C=CCN(C(=O)CNC(=O)c1ccco1)C(C(=O)NC1CCCCC1)c1ccc(OC)cc1 (stereo not drawn) | - | 0 | - | - | - | 0
COc1cccc(-c2noc(-c3cc(C(C)C)[nH]n3)n2)c1OC | 0 | 0 | 0 | 0 | 0 | ?
COc1ccc(N2CCN(C(=O)c3cc(S(=O)(=O)N4CCC(C)CC4)cn3C)CC2)cc1 | 0 | 0 | 0 | 0 | 0 | ?
CCc1ccc(NCc2cc3cc(OC)c(OC)cc3n(CC(=O)Nc3ccc(F)cc3)c2=O)cc1 | ? | 0 | 0 | 0 | ? | 0
COc1ccccc1Cn1cc(C(=O)c2ccc(Cl)cc2)c(=O)c2cc3c(cc21)OCCO3 | ? | 0 | 0 | 0 | 0 | 0
COc1ccccc1N1CCN(Cc2cc(COC(C)C)c3cccnc3c2O)CC1 | 3.5µM | 16µM | 7.1µM | 5.8µM | 0 | 1.6µM
